Experimental data reported in the supplement of paper PMC6555819.

tested on: VDR:RXRa (NR concentration 270 nM, RXRa partner concentration 90 nM); experiment: PBM binding z-score (relative to random genomic background probes); higher = stronger binding; sequences stand for … in GC…GCGATTGACAGCGTAGAATGAAGG
Protocol: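 Protein-binding microarray (Agilent 4x180K custom design, double-stranded 60-nt probes: 5' GC cap, 34-nt variable region, 24-nt constant primer region; full probe sequence given). Purified or IVT nuclear receptor:RXRα heterodimers (3:1 NR:RXRα, mostly 270:90 nM) or homodimers were incubated for 1 h in PBS with 2% milk and no ligand, then detected with Alexa488 antibodies. Fluorescence from o1-orientation probes (~5 replicates averaged) was converted to z-scores against 500 random hg19 background probes. Variable regions are seed direct-repeat (DR0–DR5) sites, all their single-nucleotide variants and half-site ablations.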

| Sequence | PBM binding z-score |
| --- | --- |
| TAGCCTAGGCCATTCAGGGGCCAGTATAGAAAGC | -0.423 |
| ATATGTAGGTTAGCTGGGGTCATACAGACTAGGC | 6.08 |
| TTACCAAGGTGAAAGGTCGTAGATGCACGCCTTG | 3.04 |
| CGTCCAAGGTCAGAGAGGTCCGTGAATGCCGAGT | 4.73 |
| TGTCAAAGTTCAAATGTAACGTAAGTATCCACAC | 4.57 |
| TCTTGTAGATCAACAGAAGGTTAAGAAAGATCGA | 0.765 |
| ACTATTAGTTGAGACGAGGGCAACCGTTAGGTTG | 0.546 |
| GCTAGTTGGTCGGTAAAAGGTCACACACCGGTCG | 3.89 |
| CCTACTGGGCCACGAAAGGTCATGGATTCAGTGA | 4.1 |
| TCTCGGAGGACACGAAAGGACAGAGCTCGACATC | -0.146 |
| GTACCAAGGTGAATCGGTCGTTGATGAGTAGGCG | -0.122 |
| TCTGCTTGGTCAGTTGGTCAGCTAACGAGCTGCC | -0.451 |
| GCTATTAGCTGAAAGGGCAACCGAATGATTCTCG | -0.0457 |
| ATCGCTAGGTAAAGATAGTTCAGTGAATGCAAAT | 0.0952 |
| ATACCAAGCTGATCGTGAGGTCGTTGATACTAAC | 1.38 |
| CCTCCTAGGTCATGGTCAGCTAATCTACAGTATG | 1.93 |
| CCTACGGGGCCATTCAGAGGTCATTGATCATATG | 5.2 |
| TCTAGCTGGCCAGAGGGTCACTCAAGAGGTACGG | 1.44 |
| CCGTCTGGGGCAAAGGTTACCATACTCAGTACGA | 1.55 |
| ATCGAAAGGACGACGAGGTGAGTATACACCGTTT | 0.0992 |

| Sequence | PBM binding z-score |
| --- | --- |
| TCAGATAGGTAAACAGGTGAAAGTCCGTAAGTTA | 0.923 |
| CTGCCAAGGTGAACAAGGTCGTTGATTACTATTC | 5.88 |
| CGTCCAAGGTCATAGGAGGTCAGAGAAGACAGAT | 6.67 |
| TCTGCCAGGTCAGTTGGTCAGCTAACGAGCTGCC | 0.52 |
| CTACCAAGGTGAACAAGATCGTTGATTACTATTC | 1.31 |
| CAAACTAGGTCACAGAGGTCAAGGTCCGTGCGTA | 7.73 |
| GGAACGAGGGCAAGTTGAGAGCAGAGTTTGATGG | 0.881 |
| ACAATGAGGTTACCAAAGATCAGGGAAACGCTTG | 1.68 |
| CGTCCCAGGTCAAGGTCAGTGAAAGAGACTCGAA | 3.85 |
| GCTGCTAGGTCACCTGATGGTCAGCTAAAGCTCG | 1.31 |
| CCTTACGGGTCACGAGGTTTTAGCACGACGAGCG | 5.64 |
| GCATTTAGGTAATACAAGGTGAAAGTCCGATTGT | 0.176 |
| TCATATAGGTAAATCCTAGGTGAAAGTCCGATCT | 0.7 |
| CGAACGAGGGAATGAGTTGATAGCAAATGCCGAT | -0.28 |
| GGAATGAGGGCATTCGAGTTGATAGCATGGCGAT | 3.45 |
| GCGACTGGGGCACCAGCAGGTTACCATAACTTAA | -0.157 |
| GGAACGTGGGCATTCGAGTTGATAGCATGGCGAT | -0.17 |
| GATACAGGCTCAAGGCCAGAGTACGCGTATTGAT | -0.543 |
| TATTGTAGATCAATAGAGGTTAAGAAAGTGCGCT | 1.91 |
| TCTTTTAGATCAGCAGGTTAAGAAAGCTGGCCAA | 0.691 |
